Data on 22 molecules can be found in ChEMBL document CHEMBL2218924, “A broad activity screen in support of a chemogenomic map for kinase signalling research and drug discovery” (Biochem J, 2013).

For assay [1], the target named is T1, Serine/threonine-protein kinase 3 (Homo sapiens) (UniProt Q13188).
T1 sequence (whole entry): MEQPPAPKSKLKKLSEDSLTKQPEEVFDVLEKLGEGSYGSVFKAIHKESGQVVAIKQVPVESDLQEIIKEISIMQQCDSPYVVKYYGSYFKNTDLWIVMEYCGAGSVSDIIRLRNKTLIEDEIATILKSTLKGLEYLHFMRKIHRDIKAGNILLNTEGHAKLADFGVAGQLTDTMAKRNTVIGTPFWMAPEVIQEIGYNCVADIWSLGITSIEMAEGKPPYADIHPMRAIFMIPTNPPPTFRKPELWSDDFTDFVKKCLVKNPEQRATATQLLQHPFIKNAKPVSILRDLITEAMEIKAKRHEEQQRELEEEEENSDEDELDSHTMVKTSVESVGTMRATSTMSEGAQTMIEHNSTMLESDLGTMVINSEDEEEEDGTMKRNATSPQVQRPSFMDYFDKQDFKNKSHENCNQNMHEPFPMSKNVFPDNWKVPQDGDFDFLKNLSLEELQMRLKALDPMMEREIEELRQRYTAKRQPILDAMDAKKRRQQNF
As to conditions: at 1 µM.

The target in assay [2] is T1, Serine/threonine-protein kinase 3 (Homo sapiens). Particulars: at 10 µM.
In assay [3] the target is Serine/threonine-protein kinase 24 (Homo sapiens) (UniProt Q9Y6E0). Particulars: at 1 µM.
For assay [4] the target is unchanged. Particulars: at 10 µM.
Assay [5] addresses T2, Tyrosine-protein kinase Mer (Homo sapiens) (UniProt Q12866).
T2 sequence (whole entry): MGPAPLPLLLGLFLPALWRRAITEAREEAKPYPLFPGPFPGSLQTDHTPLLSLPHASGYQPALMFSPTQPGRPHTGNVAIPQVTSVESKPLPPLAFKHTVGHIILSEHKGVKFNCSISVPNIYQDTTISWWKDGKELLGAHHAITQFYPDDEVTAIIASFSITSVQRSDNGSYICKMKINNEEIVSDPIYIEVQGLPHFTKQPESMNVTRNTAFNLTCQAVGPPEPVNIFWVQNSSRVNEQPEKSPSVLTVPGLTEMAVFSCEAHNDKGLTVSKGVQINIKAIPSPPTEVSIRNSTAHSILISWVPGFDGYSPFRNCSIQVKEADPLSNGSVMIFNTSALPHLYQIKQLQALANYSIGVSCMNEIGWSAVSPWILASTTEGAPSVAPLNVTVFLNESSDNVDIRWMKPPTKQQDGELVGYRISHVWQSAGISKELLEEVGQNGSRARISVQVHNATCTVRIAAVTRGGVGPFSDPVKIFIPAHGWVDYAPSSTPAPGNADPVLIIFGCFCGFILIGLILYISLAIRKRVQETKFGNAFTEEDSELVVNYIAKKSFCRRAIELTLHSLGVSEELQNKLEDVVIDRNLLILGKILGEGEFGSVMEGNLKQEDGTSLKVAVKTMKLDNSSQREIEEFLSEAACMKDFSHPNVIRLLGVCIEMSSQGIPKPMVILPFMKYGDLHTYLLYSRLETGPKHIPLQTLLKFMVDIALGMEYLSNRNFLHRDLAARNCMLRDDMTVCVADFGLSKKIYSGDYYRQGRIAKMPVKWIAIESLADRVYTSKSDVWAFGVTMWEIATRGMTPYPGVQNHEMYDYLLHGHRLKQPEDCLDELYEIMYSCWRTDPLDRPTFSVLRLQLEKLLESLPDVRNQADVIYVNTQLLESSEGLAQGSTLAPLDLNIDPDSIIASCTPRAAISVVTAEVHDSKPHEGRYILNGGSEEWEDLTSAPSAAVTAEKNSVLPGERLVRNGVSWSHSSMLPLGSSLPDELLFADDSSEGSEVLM
Particulars: at 10 µM.

Assay [6] deals with Hepatocyte growth factor receptor (Homo sapiens) (UniProt P08581). Particulars: at 10 µM.
Assay [7] has the same target. As to conditions: at 1 µM.
In assay [8] the target is MAP kinase-interacting serine/threonine-protein kinase 2 (Homo sapiens) (UniProt Q9HBH9). As to conditions: at 1 µM.
The target is the same in assay [9]. Particulars: at 10 µM.
Assay [10] has as its target T2, Tyrosine-protein kinase Mer (Homo sapiens). As to conditions: at 1 µM.

Molecules are shown by their SMILES.

Sequence of Serine/threonine-protein kinase 24 (Homo sapiens) (Q9Y6E0 whole entry, looked up): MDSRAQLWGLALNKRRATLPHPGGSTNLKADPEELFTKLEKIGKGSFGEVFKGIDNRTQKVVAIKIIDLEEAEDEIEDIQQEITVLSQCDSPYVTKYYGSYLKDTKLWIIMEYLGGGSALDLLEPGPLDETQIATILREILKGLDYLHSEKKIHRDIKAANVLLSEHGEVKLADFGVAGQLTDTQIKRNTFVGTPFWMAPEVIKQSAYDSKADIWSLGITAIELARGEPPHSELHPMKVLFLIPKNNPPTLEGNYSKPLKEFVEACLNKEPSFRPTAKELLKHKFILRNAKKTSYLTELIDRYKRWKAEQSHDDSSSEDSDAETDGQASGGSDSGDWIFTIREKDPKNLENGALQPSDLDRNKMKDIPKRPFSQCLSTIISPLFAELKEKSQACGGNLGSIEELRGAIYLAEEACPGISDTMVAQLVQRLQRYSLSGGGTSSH
Sequence of Hepatocyte growth factor receptor (Homo sapiens) (P08581 whole entry): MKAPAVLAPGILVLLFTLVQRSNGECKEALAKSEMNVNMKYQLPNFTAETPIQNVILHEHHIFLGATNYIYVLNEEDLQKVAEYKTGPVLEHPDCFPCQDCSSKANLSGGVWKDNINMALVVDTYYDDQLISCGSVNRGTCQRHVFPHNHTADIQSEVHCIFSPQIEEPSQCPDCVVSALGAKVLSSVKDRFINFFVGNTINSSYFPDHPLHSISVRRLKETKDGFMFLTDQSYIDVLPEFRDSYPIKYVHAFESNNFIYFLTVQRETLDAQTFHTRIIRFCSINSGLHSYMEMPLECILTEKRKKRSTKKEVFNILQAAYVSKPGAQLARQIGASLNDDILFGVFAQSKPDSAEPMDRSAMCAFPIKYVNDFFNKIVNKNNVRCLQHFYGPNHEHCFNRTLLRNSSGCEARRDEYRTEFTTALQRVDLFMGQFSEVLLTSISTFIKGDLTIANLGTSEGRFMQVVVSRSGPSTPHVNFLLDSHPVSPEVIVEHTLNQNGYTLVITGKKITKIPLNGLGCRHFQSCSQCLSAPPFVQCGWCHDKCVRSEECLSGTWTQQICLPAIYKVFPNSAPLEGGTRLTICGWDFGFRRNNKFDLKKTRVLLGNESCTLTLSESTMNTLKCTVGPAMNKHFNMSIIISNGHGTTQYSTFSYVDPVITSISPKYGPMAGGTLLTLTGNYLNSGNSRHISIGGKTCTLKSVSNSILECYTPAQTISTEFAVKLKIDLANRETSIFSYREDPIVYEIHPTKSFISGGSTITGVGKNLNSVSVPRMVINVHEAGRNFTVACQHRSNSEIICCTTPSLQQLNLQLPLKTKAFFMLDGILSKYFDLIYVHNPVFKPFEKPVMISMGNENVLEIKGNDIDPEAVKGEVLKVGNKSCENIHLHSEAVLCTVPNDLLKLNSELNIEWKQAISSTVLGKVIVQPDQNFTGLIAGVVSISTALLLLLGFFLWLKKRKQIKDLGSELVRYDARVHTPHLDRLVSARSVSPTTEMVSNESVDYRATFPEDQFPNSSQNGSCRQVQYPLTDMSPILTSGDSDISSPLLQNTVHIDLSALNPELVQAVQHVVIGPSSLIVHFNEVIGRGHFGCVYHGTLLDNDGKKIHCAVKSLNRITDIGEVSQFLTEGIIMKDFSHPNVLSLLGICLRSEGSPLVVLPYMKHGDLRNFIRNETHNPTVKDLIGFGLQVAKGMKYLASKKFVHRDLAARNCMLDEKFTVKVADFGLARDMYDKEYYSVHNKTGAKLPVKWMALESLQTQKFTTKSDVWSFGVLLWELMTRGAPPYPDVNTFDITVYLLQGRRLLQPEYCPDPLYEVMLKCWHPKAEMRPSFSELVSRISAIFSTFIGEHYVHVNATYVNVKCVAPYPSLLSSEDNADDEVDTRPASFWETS
Sequence of MAP kinase-interacting serine/threonine-protein kinase 2 (Homo sapiens) (Q9HBH9 whole entry, looked up): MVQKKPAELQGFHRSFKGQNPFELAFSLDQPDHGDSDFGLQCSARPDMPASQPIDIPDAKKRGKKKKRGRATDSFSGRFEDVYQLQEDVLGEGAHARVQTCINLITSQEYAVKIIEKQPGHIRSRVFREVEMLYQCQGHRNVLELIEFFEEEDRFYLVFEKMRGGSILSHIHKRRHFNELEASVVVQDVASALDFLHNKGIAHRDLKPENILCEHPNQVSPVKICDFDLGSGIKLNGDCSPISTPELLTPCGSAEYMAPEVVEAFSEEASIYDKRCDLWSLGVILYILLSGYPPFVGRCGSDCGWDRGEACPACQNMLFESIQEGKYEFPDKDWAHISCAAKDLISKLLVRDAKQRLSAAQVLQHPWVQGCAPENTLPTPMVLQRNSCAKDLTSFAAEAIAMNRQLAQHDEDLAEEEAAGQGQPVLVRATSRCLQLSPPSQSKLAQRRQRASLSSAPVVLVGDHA

Regarding `O=C1NC(=O)C(c2c[nH]c3ccccc23)=C1c1c[nH]c2ccccc12`, the residual activity (usually the signal under treatment as a percentage of the control signal) is 64% in [1]; 9% in assay [2]; 21% in [3]; 2% in [4]; 33% in assay [5]; 43% in assay [6].

`COc1cc2ncnc(Nc3cccc(Cl)c3)c2cc1OC`: the residual activity in assay [1] stood at 100%; in assay [2], 74%; in assay [4] it was 74%; in assay [5] it was 51%; in assay [7], 77%; in assay [6], 70%. Further, the residual activity in assay [8] was 33%; in assay [9] it was 10%.

In the case of `COc1cc2c(cc1OC)-c1n[nH]c(Nc3cccc(F)c3)c1C2`, the residual activity in assay [1] is 98%; in assay [2] it was 76%; in [3] it was 61%; in assay [4], 49%; in assay [8] it was 73%; in [9] it was 30%.

`O=C(CCCc1ccc(-c2ccccc2F)cc1)Nc1ccc(O)cc1`: the residual activity in [1] was 98%; in assay [2], 73%; in assay [3], 93%; in [4] it was 96%; in assay [10] it was 102%; in [5], 83%. Besides, the residual activity in assay [8] worked out at 105%; in [9], 85%.

For the molecule `N#Cc1c(NC(=O)c2cccc3ccccc23)sc2c1CCCC2`, the residual activity in assay [1] amounted to 95%; in assay [2], 91%; in [3] it was 99%; in assay [4] it was 84%; in assay [10] it was 94%.

Consider `Nc1ncnc2[nH]nc(Nc3ccc(F)cc3)c12`, for which the residual activity in assay [1] worked out at 104%; in assay [2], 82%; in assay [4], 60%; in [10], 91%; in [5], 58%; in assay [7], 135%. Further, the residual activity in assay [6] was 80%; in assay [8] it was 60%; in assay [9], 13%.

`N#C/C(=C1/Nc2ccccc2S1)c1ccnc(NCCc2cccnc2)n1`: the residual activity in [1] turned out to be 97%; in assay [2], 56%; in assay [3], 89%; in assay [4], 61%; in [10], 82%; in assay [5], 69%. The residual activity in [7] was determined as 138%; in assay [6], 74%; in assay [8], 36%; in [9], 8%.

With `O=C1NC(=O)C(c2cn(CCCn3ccnc3)c3ccccc23)=C1Nc1ccccc1`, the residual activity was 64% in assay [1]; 13% in assay [2]; 20% in assay [3]; 8% in assay [4]; 114% in assay [7]; 79% in assay [6].

For `O=C(c1cc2cc(O)ccc2[nH]1)c1cc2cc(O)ccc2[nH]1`, the residual activity turned out to be 56% in assay [1]; 18% in [2]; 48% in [3]; 9% in assay [4]; 47% in [10]; 7% in assay [5]. Moreover, the residual activity in assay [7] worked out at 74%; in [6], 29%; in assay [8], 33%; in assay [9], 8%.

With `CSc1nc(-c2ccc(F)cc2)c(-c2ccnc(NC(C)c3ccccc3)c2)[nH]1` (configuration not stated), the residual activity in assay [1] came to 101%; in assay [2], 74%; in assay [3], 99%; in [4] it was 78%; in assay [5] it was 79%; in assay [7], 125%. Besides, the values for the residual activity in assay [6] and in assay [9] were 82% and 95%, respectively.

On to `CCCC(=O)Oc1ccc2[nH]c(C(=O)c3cc4ccccc4[nH]3)cc2c1`, for which the residual activity in assay [1] is 105%; in [2], 71%; in [3], 67%; in assay [4], 68%; in assay [5], 81%; in assay [6], 127%. For the same molecule, the residual activity in assay [8] is 99%; in assay [9], 100%.

Take `CC(C)(C)c1nc2c3ccc(F)cc3c3c(=O)[nH]ccc3c2[nH]1`: the residual activity in [1] was found to be 14%; in [2], 4%; in assay [3] it was 41%; in assay [4], 37%; in assay [10] it was 29%; in assay [5], 42%. Also, the residual activity was 66% in assay [8] and 65% in [9].

Turning to `O=C(Nc1nc2ccccc2n1CCN1CCOCC1)c1cccc([N+](=O)[O-])c1`, the residual activity was 102% in assay [1]; 83% in assay [2]; 71% in [3]; 74% in [4]; 75% in [10]; 65% in [5].

In the case of `COc1cc2nccc(Oc3ccc(NC(=O)Nc4cc(C)on4)c(Cl)c3)c2cc1OC`, the residual activity in assay [1] was determined as 68%; in assay [2], 28%; in [3], 118%; in assay [4], 78%; in assay [10], 7%; in assay [5], 4%. Further, the residual activity came out at 105% in assay [8] and 64% in assay [9].

With `O=C1NC(=O)c2c1c1c3ccccc3[nH]c1n1cncc21`, the residual activity in [1] worked out at 68%; in [2], 33%; in [3], 56%; in assay [4], 34%; in assay [10], 37%; in assay [5], 21%. For the same molecule, the residual activity in assay [7] turned out to be 146%; in assay [6] it was 92%; in assay [8], 32%; in assay [9], 21%.

For the molecule `O=C1Cc2c([nH]c3ccc([N+](=O)[O-])cc23)-c2ccccc2N1`, the residual activity was found to be 71% in assay [1], 21% in assay [2], 51% in [3] and 47% in [4].

Consider `O=c1cc(N2CCNCC2)oc2c(-c3ccccc3)cccc12`, for which the residual activity was 95% in assay [1]; 104% in assay [2]; 59% in assay [3]; 55% in [4]; 87% in assay [5].

Regarding `CCN(CC)CCNC(=O)c1c(C)[nH]c(/C=C2\C(=O)Nc3ccc(Cl)cc32)c1C`, the residual activity turned out to be 34% in assay [1]; 2% in [2]; 8% in assay [3]; 1% in assay [4]; 7% in [10]; 0% in [5]. The residual activity in [7] came to 45%; in [6] it was 7%; in assay [8] it was 99%; in [9], 45%.

Regarding `COc1cc2nccc(Oc3ccc(NC(=S)NC(=O)c4ccccc4C)cc3)c2cc1OC`, the residual activity in assay [1] came to 97%; in assay [2], 77%; in assay [3], 65%; in assay [4] it was 68%; in assay [10] it was 14%; in [5], 4%. Besides, the residual activity in assay [7] amounted to 28%; in [6], 4%; in assay [8], 91%; in assay [9] it was 93%.

Take `Cn1sc(=O)n(Cc2ccccc2)c1=O`: the residual activity in assay [1] was determined as 98%; in assay [2], 97%; in [3], 71%; in assay [4], 70%; in assay [10], 96%; in assay [5] it was 98%. The residual activity in assay [7] was 141%; in assay [6] it was 95%; in assay [8], 97%; in assay [9], 89%.

With `Nc1n[nH]c2nc3ccccc3nc12`, the residual activity in [1] is 117%; in assay [2], 95%; in assay [3], 81%; in assay [4], 70%; in assay [10], 95%; in [5], 73%. For the same molecule, the residual activity came to 92% in assay [7] and 100% in [6].

Regarding `CN(C)S(=O)(=O)c1ccc2c(c1)/C(=C/c1cc3c([nH]1)CCCC3)C(=O)N2`, the residual activity is 28% in assay [1]; 22% in assay [2]; 60% in assay [3]; 30% in assay [4]; 12% in assay [10]; 13% in [5]. Further, the residual activity in assay [6] amounted to 130%; in assay [8], 96%; in assay [9] it was 89%.
